Source: PubChem BioAssay
Calls of active or inactive are those of the source. Unless noted, how the calls were made is not given here.

How the values were obtained:
[1] = HepG2 liver cancer cell viability effects, profiling panel, resazurin fluorescence, 24 h, PK04 Diversity Set (AID 1172); conditions: higher = more signal; further: test concentration not given here
[2] = basal S. cerevisiae growth modulation, no modifier, primary screen, OD600, strain BY4716, 24 h, basal condition (AID 1173); conditions: OD600, 24 h, higher = more signal, called active from +8 up or from −8 down
[3] = MM1S myeloma cell viability, profiling panel, resazurin fluorescence, basal, 24 h, PK04 Diversity Set (AID 1174); conditions: higher = more signal, called active from +8 up or from −8 down;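 further: MM1S multiple myeloma cell line; test concentration not given here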
[4] = molecular target: Dihydroorotate dehydrogenase (quinone), mitochondrial (Plasmodium falciparum (isolate 3D7)) (UniProt Q08210); test: PfDHODH enzyme inhibitors, primary screen, biochemical, C-terminal His tag, absorbance 600 nm (AID 1175); conditions: DCIP absorbance 600 nm, higher = more signal, called active from +8 up or from −8 down;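 further: recombinant parasite enzyme with a five histidine tag at its C terminus; test concentration not given here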
[5] = P. aeruginosa biofilm formation inhibitors, primary screen, strain PAO1, LB-PBS medium, absorbance 600 nm (AID 1176); further: test concentration not given here; conditions: P. aeruginosa PAO1 growth/biofilm, A600, 12 h; higher = more signal
[6] = S. cerevisiae RM11-1a growth modifiers, primary screen, strain RM11-1a, OD600, basal, 24 h (AID 1177); conditions: OD600, 24 h, higher = more signal, called active from +8 up or from −8 down;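 further: cultures grown under basal conditions with no added stressor; test concentration not given here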
[7] = E. coli acrAB mutant growth effects, primary screen, E. coli filamentation inducers, strain DRC39, OD650, 24 h (AID 1178); conditions: higher = more signal, called active from +8 up or from −8 down;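 further: growth measured as culture turbidity by optical density at 650 nm; test concentration not given here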
[8] = E. coli acrAB mutant growth effects, primary screen, E. coli filamentation inducers, strain DRC39, OD650, 48 h (AID 1179);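 further: screen aims at cell division blockers that make cells filament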; conditions: E. coli DRC39 delta-acrAB growth, higher = more signal, called active from +8 up or from −8 down
[9] = RPMI8226 myeloma cell viability, profiling panel, resazurin fluorescence, basal, 24 h, PK04 Diversity Set (AID 1180); conditions: higher = more signal;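 further: RPMI8826 multiple myeloma cell line at 5000 cells per well; test concentration not given here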
[10] = molecular target: E3 ubiquitin-protein ligase XIAP (Homo sapiens) (UniProt P98170); test: XIAP binders, primary screen, biophysical, small-molecule microarray, fluorescence 635 nm (AID 1181); conditions: small-molecule microarray binding, higher = more signal;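 further: score merges 667 nm emission and signal to noise over triplicate slides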
Chain of E3 ubiquitin-protein ligase XIAP (Homo sapiens) (P98170 whole entry, looked up): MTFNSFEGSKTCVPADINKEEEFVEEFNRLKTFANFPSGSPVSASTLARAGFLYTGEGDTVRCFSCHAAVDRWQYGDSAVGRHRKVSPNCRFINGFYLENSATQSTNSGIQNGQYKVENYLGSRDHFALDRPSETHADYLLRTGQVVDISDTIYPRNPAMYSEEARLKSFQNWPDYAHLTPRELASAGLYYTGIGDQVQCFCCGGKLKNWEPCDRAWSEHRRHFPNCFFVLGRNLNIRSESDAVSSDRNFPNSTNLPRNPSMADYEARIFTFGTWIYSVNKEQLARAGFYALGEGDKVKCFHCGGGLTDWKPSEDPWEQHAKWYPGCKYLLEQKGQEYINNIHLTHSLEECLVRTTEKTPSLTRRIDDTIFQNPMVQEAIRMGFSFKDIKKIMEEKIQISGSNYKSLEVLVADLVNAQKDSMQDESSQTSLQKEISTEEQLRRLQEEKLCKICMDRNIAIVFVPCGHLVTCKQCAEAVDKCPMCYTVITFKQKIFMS

Chain of Dihydroorotate dehydrogenase (quinone), mitochondrial (Plasmodium falciparum (isolate 3D7)) (Q08210 whole entry, looked up): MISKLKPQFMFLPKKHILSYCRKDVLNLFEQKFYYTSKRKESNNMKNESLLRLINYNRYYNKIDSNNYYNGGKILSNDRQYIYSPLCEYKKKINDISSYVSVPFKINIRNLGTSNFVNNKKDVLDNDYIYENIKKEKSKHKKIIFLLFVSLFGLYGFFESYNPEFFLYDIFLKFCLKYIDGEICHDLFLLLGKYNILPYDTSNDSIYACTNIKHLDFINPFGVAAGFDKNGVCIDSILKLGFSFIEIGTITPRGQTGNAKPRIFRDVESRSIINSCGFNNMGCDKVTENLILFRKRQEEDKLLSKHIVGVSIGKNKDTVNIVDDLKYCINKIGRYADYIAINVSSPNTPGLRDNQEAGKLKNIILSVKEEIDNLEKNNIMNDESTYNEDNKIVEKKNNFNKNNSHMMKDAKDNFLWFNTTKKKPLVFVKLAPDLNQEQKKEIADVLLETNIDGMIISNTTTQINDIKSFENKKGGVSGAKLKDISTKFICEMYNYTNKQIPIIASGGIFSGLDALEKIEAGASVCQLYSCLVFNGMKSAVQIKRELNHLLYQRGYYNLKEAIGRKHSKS

Compound	z-score [1]	z-score [2]	z-score [3]	composite z-score [4]	z-score [5]	z-score [6]	z-score [7]	z-score [8]	z-score [9]	composite z-score [10]
Cc1ccc(F)cc1S(=O)(=O)N[C@@H]1CCN(Cc2ccc(OC(C)C)cc2)C1	-0.917	-8.98 (active)	-2.09 (inactive)	-0.0588 (inactive)	-0.225 (inactive)	0.652 (inactive)	-20 (active)	-19.8 (active)	-0.945	-0.0794
COC(=O)C1(Cc2ccccc2)C=C2C(=C(C(C)C)C(=O)C2C)CN1 (stereo not given)	-0.88	0.736 (inactive)	-2.2 (inactive)	-1.72 (inactive)	1.35 (inactive)	0.905 (inactive)	-0.999 (inactive)	-0.927 (inactive)	-1.59	0.0493
COC1(C)CN(Cc2ccccc2Br)[C@H](/C=C/c2ccccc2)[C@H](Cc2ccccc2)O1 (stereo not given in full)	1.1	-0.138 (inactive)	0.832 (inactive)	-0.167 (inactive)	0.331 (inactive)	0.44 (inactive)	0.531 (inactive)	0.523 (inactive)	1.2	-0.102
CCOC(=O)C1=CC[C@@H](c2ccc([N+](=O)[O-])cc2)N(S(=O)(=O)c2ccc(C)cc2)[C@H]1c1ccccc1	0.468	2.52 (inactive)	0.541 (inactive)	0.914 (inactive)	0.229 (inactive)	0.901 (inactive)	-0.72 (inactive)	-0.445 (inactive)	0.546	-0.124
CC(=O)N1Cc2ccccc2C[C@]2(N=C(c3ccc(OCCCO)cc3)O[C@@H]2c2ccccc2)C1=O	-0.908	-0.776 (inactive)	-2.6 (inactive)	-0.375 (inactive)	0.122 (inactive)	1.93 (inactive)	1.55 (inactive)	1 (inactive)	-3.96	0.247
CCC[C@@H]1C[C@@]1(CCC)[C@@H](NP(=O)(c1ccccc1)c1ccccc1)c1ccc(Cl)cc1	0.405	1.3 (inactive)	-0.601 (inactive)	-1.09 (inactive)	0.439 (inactive)	0.525 (inactive)	-0.919 (inactive)	-0.26 (inactive)	-0.519	-0.0374
COC(=O)C1(Cc2ccccc2)C=C2C(=C(c3ccccc3)C(=O)C2C)CN1 (stereo not given)	-1.33	0.369 (inactive)	-2.99 (inactive)	-1.03 (inactive)	1.04 (inactive)	0.109 (inactive)	-1.25 (inactive)	-0.628 (inactive)	-1.78	-0.217
COCC(=C=CC[C@H](O)c1cccc(OCCO)c1)C[C@H](O)c1ccccn1	1.51	1.65 (inactive)	0.959 (inactive)	-0.672 (inactive)	0.437 (inactive)	1.07 (inactive)	1.38 (inactive)	1.23 (inactive)	1.66	-0.0453
O=C1O[C@@H](c2ccccc2)[C@@H](c2ccccc2)N2[C@@H](c3ccccc3OCCO)[C@]3(C(=O)Nc4ccc(C#CCCO)cc43)[C@@H](C(=O)Nc3nc4ccccc4s3)[C@H]12	-0.0116	0.282 (inactive)	-0.095 (inactive)	-0.176 (inactive)	0.986 (inactive)	2.39 (inactive)	-0.233 (inactive)	0.695 (inactive)	-0.226	-0.145
C[C@H]1C2=C3C(CC[C@H]4C(OCc5ccc(F)cc5C(F)(F)F)OC[C@](C)([C@@H]34)N(C(=O)OC(C)(C)C)C2)C2COC(=O)OCC21 (stereo not given in full)	-1.33	-0.0764 (inactive)	-1.43 (inactive)	-0.047 (inactive)	0.371 (inactive)	0.235 (inactive)	-0.698 (inactive)	-0.398 (inactive)	-1.18	0.572
COc1ccc(NC(=O)O[C@H]2[C@H](OC(=O)Nc3ccc4c(c3)OCO4)[C@@H](OC(=O)Nc3ccc4c(c3)OCO4)[C@@H](OC)O[C@@H]2CO)cc1	-0.315	1.96 (inactive)	-0.844 (inactive)	-0.445 (inactive)	2.33 (inactive)	1.56 (inactive)	1.13 (inactive)	0.0559 (inactive)	-0.85	-0.102
COCCOC(=O)N1C(=O)[C@@]2(c3cc(C#Cc4ccc(OC)cc4)ccc31)[C@H](C(=O)NC[C@H](O)c1ccccc1)[C@H]1C(=O)O[C@H](c3ccccc3)[C@H](c3ccccc3)N1[C@@H]2c1ccc(O)cc1	-0.857	-0.11 (inactive)	-1.09 (inactive)	-0.352 (inactive)	1.34 (inactive)	0.552 (inactive)	-0.365 (inactive)	-0.736 (inactive)	-1.32	0.261
C=CCOC(=O)[C@H]1[C@@H]2C(=O)O[C@@H](c3ccccc3)[C@@H](c3ccccc3)N2[C@@H](c2ccc(OCCOC(=O)[C@H]3C[C@H]4C(=O)N[C@@H](Cc5ccccc5)C(=O)N4[C@H]3c3cccc(OCCO)c3)cc2)[C@]12C(=O)Nc1ccc(I)cc12	0.169	1.42 (inactive)	-0.446 (inactive)	0.64 (inactive)	2.17 (inactive)	1.04 (inactive)	-0.0281 (inactive)	0.0436 (inactive)	0.0282	-0.105
COC(=O)Cn1c(C(=O)N2CCCC2)cc2c1C[C@H]1CN(C(=O)c3ccccc3)[C@@](Cc3ccc(F)cc3)(C(=O)OC)[C@@H]21	0.716	0.702 (inactive)	-1.35 (inactive)	-0.653 (inactive)	0.756 (inactive)	-1.54 (inactive)	-0.132 (inactive)	-0.181 (inactive)	0.303	0.303
CC(C)N1CC=CC23O[C@@H]4C=CCOC(=O)[C@@H]4[C@H]2C(=O)N(C(C)CO)[C@@H]3C1=O (stereo not given in full)	0.629	0.433 (inactive)	0.273 (inactive)	-0.218 (inactive)	0.578 (inactive)	-0.603 (inactive)	0.17 (inactive)	-0.155 (inactive)	0.0803	0.226
CCOc1cc(C(O)C2C=CC3C(=O)N(C4CCCCC4)C(=O)C3N2Nc2ccc(OC)cc2)ccc1O (stereo not given)	0.182	0.0779 (inactive)	0.312 (inactive)	-0.665 (inactive)	0.698 (inactive)	0.0701 (inactive)	0.231 (inactive)	1.13 (inactive)	0.753	0.169
COc1cc(CO)cc(I)c1O[C@H]1C=C(C(=O)NCCO)C[C@@H](NCc2ccccc2F)[C@@H]1O	-0.0271	-2.31 (inactive)	-0.233 (inactive)	1.28 (inactive)	-0.365 (inactive)	1.09 (inactive)	0.491 (inactive)	0.41 (inactive)	0.559	0.0669
C=CC[C@@]1(C(=O)N2CCCCC2)N=C(c2ccc(OCCCO)cc2)O[C@@H]1c1ccccc1	1.63	-3.63 (inactive)	1.6 (inactive)	-0.765 (inactive)	-0.441 (inactive)	0.404 (inactive)	-0.212 (inactive)	-0.155 (inactive)	1.02	0.454
O=C1O[C@H](c2ccccc2)[C@H](c2ccccc2)N2[C@H]1[C@@H](C(=O)O)[C@]1(C(=O)Nc3ccccc31)[C@H]2c1ccc(O)cc1	-0.401	0.671 (inactive)	0.186 (inactive)	-1.66 (inactive)	1.53 (inactive)	0.473 (inactive)	0.293 (inactive)	-0.221 (inactive)	0.494	-0.237
CN(C)C(=O)[C@]1(CCC(=O)OC(C)(C)C)N=C(c2ccc(OCCCO)cc2)O[C@@H]1c1ccccc1	-0.0109	-0.0261 (inactive)	0.352 (inactive)	-0.19 (inactive)	0.248 (inactive)	0.0653 (inactive)	0.0325 (inactive)	-0.384 (inactive)	0.448	-0.0773
COCCCNC(=O)[C@]1(Cc2ccccc2N=[N+]=[N-])N=C(c2ccc(OCCCO)cc2)O[C@@H]1c1ccccc1N=[N+]=[N-]	-2.52	0.298 (inactive)	-3 (inactive)	-0.282 (inactive)	1.07 (inactive)	0.315 (inactive)	0.342 (inactive)	-0.435 (inactive)	-2.76	-0.0332
C=C(COC)/C(=C/C[C@@H](OC(=O)c1ccncc1)c1ccc(CO)o1)c1cnc2ccccc2c1	0.7	0.705 (inactive)	0.372 (inactive)	-7.93 (inactive)	0.379 (inactive)	1.2 (inactive)	0.16 (inactive)	0.0648 (inactive)	0.235	0.641
C=C1C2CC3C(=C4C(CO[C@@H]4[C@H]4CCCN4S(=O)(=O)c4ccccc4[N+](=O)[O-])C4C(=O)N(C)C(=O)C34)CC2C(=O)N1C (stereo not given in full)	-0.398	-1.05 (inactive)	-0.316 (inactive)	-0.911 (inactive)	0.413 (inactive)	-0.302 (inactive)	-0.579 (inactive)	-0.219 (inactive)	-0.864	-0.102
